{
  "source": "PubChem BioAssay (EPA / NIEHS)",
  "note": "“And” between values parts separate entries of the source, which are not always exact repeats. Equal entries are not always repeated. Records with an inconclusive call do not appear. Some compounds were tested as several samples or in several runs, with calls that do not always agree. The source made the active and inactive calls. Rule for the calls: active = hit-call score of the fitted dose curve at least 0.9, where 1 is the maximum; inconclusive = response in the unintended direction; inactive = score below 0.9.",
  "data": [
    {"target": "human Thyroid Receptor alpha (THRa1), THRA (gene 7067) (UniProt P10827)", "sequence (P10827 whole entry, looked up)": "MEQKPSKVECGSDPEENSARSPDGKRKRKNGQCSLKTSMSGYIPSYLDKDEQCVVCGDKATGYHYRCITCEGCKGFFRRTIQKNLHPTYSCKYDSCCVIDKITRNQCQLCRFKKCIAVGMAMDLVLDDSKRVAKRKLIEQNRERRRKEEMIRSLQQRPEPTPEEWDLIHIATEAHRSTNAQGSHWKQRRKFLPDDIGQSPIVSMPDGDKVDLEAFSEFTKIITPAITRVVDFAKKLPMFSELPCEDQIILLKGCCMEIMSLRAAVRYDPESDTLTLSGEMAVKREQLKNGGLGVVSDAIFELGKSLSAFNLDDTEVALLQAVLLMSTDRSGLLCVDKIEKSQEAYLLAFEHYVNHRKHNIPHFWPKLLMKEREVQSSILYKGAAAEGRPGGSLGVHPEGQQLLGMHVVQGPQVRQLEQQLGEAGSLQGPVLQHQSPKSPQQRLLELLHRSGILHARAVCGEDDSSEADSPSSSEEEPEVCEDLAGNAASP", "experiment": "ATG_THRa1_TRANS: Attagene TRANS-FACTORIAL HepG2 Assay for human Thyroid Receptor alpha (THRa1) (AID 2283014)", "description": "ATG_TRANS is a cell-based, multiplexed-readout assay that uses HepG2, a human liver cell line, with measurements taken at 24 hours after chemical dosing in a 24-well plate.ATG_THRa1_TRANS is one of 30 assay component(s) measured or calculated from the ATG_TRANS assay. It is designed to make measurements of mRNA induction, a form of inducible reporter, as detected with fluorescence intensity signals by Reverse transcription polymerase chain reaction (RT-PCR) and Capillary electrophoresis technology.Data from the assay component ATG_THRa1_TRANS was analyzed into 1 assay endpoint. This assay endpoint, ATG_THRa1_TRANS, was analyzed in the positive analysis fitting direction relative to DMSO as the negative control and baseline of activity. Using a type of inducible reporter, measures of mRNA for gain-of-signal activity can be used to understand the reporter gene at the transcription factor-level as they relate to the gene THRA. Furthermore, this assay endpoint can be referred to as a primary readout, because this assay has produced multiple assay endpoints where this one serves a reporter gene function. To generalize the intended target to other relatable targets, this assay endpoint is annotated to the nuclear receptor intended target family, where the subfamily is non-steroidal.\nHuman liver HepG2 cells are transiently transfected with multiple reporter transcription units (MRTUs) in 6-well plates using FuGene 6 reagent (Roche; 3 ml FuGene/1 mg DNA). The MRTU constructs are regulated by a cis-regulating element (promoter). […] A major difference between the CIS and TRANS system is that in CIS activities of endogenous TFs are measured, whereas the TRANS assay evaluates changes in activities of exogenous, chimeric NR-Gal4 proteins. […] At the end of 24 hour incubation, total RNA was isolated using TriZol reagent (Invitrogen). The isolated RNA is then reverse-transcribed using oligo(dT) primer and Mo-MLV reverse transcriptase (Invitrogen) with DNAse I (Ambion) treatment for 30 min. The one-tenth of the produced cDNA was amplified by PCR using Taq DNA polymerase (Invitrogen) and two reporter sequence-specific primers. The PCR products were fluorescently labeled by primer extension with 6-arboxyfluorescein (6-FAM) 5'-labeled reporter sequence-specific primer (2 min at 95 C, 20 s at 68 C and 10 min at 72 C) and these products were digested with 5U of HpaI (New England Biolabs) for 2h at 37 C. The fragments were purified using Qiaquick PCR columns (Qiagen), analyzed on an ABI 3130xL genetic analyzer (Applied Biosystems) with peak positions identified by using a set of X-rhodamine (ROX)-labeled MapMarker1000 molecular weight standards (BioVentures). The raw capillary electrophoresis data was processed using Attagraph software (Attagene).", "values": [
      {"smiles": "COc1ccc(C(C)=O)cc1", "outcome": "inactive"},
      {"smiles": "O=C1CCCCCCCCCCCC(=O)OCCO1", "outcome": "inactive"},
      {"smiles": "CCCCCCCCOC(C)=O", "outcome": "inactive"},
      {"smiles": "O=c1cc(-c2ccc(O)cc2)oc2cc(O)cc(O)c12", "outcome": "inactive"},
      {"smiles": "CN(C)C(=O)Nc1ccccc1", "outcome": "inactive"},
      {"smiles": "C=CCOC(=O)/C=C\\C(=O)OCC=C", "outcome": "inactive"},
      {"smiles": "CC(=O)Nc1cc(S(=O)(=O)O)cc2cc(S(=O)(=O)O)c(N=Nc3ccccc3)c(O)c12", "outcome": "inactive"},
      {"smiles": "C=COCC1CCC(COC=C)CC1", "note": "(stereo not given)", "outcome": "inactive"},
      {"smiles": "CC(=O)CCC(=O)O", "outcome": "inactive"},
      {"smiles": "COC(=O)C(C)Oc1ccc(Oc2ncc(C(F)(F)F)cc2Cl)cc1", "note": "(stereo not given)", "outcome": "inactive"},
      {"smiles": "O=C(c1ccc(OCCN2CCCCC2)cc1)c1c(-c2ccc(O)cc2)sc2cc(O)ccc12", "AC50": "8.22 µM (active) and 15 µM (active) and 11.1 µM (active)", "outcome": "inactive"},
      {"smiles": "CCc1cccc(O)c1", "outcome": "inactive"},
      {"smiles": "CC(=O)Oc1c(C)c(C)c2c(c1C)CC[C@@](C)(CCC[C@H](C)CCC[C@H](C)CCCC(C)C)O2", "outcome": "inactive"},
      {"smiles": "C=C(C)C(=O)OCCC[Si](OC)(OC)OC", "outcome": "inactive"},
      {"smiles": "CC(=O)C1=C(C)[C@@H]2C[C@@]3(C1)[C@H](C)CC[C@H]3C2(C)C", "outcome": "inactive"},
      {"smiles": "CC(C)CCOC(=O)CC(C)C", "outcome": "inactive"},
      {"smiles": "c1ccc2scnc2c1", "outcome": "inactive"},
      {"smiles": "CCCCOCCOC(=O)c1ccccc1C(=O)OCCOCCCC", "outcome": "inactive"},
      {"smiles": "O=[N+]([O-])c1cc(N(CCO)CCO)ccc1NCCO", "outcome": "inactive"},
      {"smiles": "CCCCN(CCO)CCO", "outcome": "inactive"},
      {"smiles": "CC/C(=C(\\c1ccccc1)c1ccc(OCCN(C)C)cc1)c1ccccc1", "outcome": "inactive"},
      {"smiles": "c1ccc(Sc2ccccc2)cc1", "outcome": "inactive"},
      {"smiles": "Nc1ccc(N)c([N+](=O)[O-])c1", "outcome": "inactive"},
      {"smiles": "O=C(O)c1cc2ccccc2cc1O", "outcome": "inactive"},
      {"smiles": "COc1ccc2[nH]cc(CCNC(C)=O)c2c1", "outcome": "inactive"},
      {"smiles": "O=C(O)c1cccc(Cl)n1", "outcome": "inactive"},
      {"smiles": "CC(=O)c1ccc(O)cc1", "outcome": "inactive"},
      {"smiles": "COc1ccccc1O", "outcome": "inactive"},
      {"smiles": "CCC(C)(C)c1cc(O)c(C(C)(C)CC)cc1O", "outcome": "inactive"},
      {"smiles": "CC(C)Cc1ccc(C(C)C(=O)O)cc1", "note": "(stereo not given)", "outcome": "inactive"},
      {"smiles": "OCC=Cc1ccccc1", "outcome": "inactive"},
      {"smiles": "c1ccc(OCCOc2ccccc2)cc1", "outcome": "inactive"},
      {"smiles": "C=CC(=O)OCC(CO)(COC(=O)C=C)COC(=O)C=C", "outcome": "inactive"},
      {"smiles": "C=C(C)C(N)=O", "outcome": "inactive"},
      {"smiles": "Cc1cc(O)c2c(c1)C(=O)c1cc(O)cc(O)c1C2=O", "AC50": "12.6 µM (active)"},
      {"smiles": "C#C[C@]1(O)CC[C@H]2[C@@H]3CCc4cc(O)ccc4[C@H]3CC[C@@]21C", "outcome": "inactive"},
      {"smiles": "CC(=O)CC(C)(C)C1CCCCC1", "outcome": "inactive"},
      {"smiles": "NC(=O)c1cccnc1", "outcome": "inactive"},
      {"smiles": "O=S(=O)(O)c1cc(S(=O)(=O)O)c2c(N=Nc3ccccc3)c(O)ccc2c1", "outcome": "inactive"}
    ]}
  ]
}
